# TGFb inhibitor: blocks TGF-b signaling. HepG2 CAGA-GFP TGF-b/SMAD3 reporter, GFP fluorescence, 18 h; TGF-beta stimulated, 500 pg/mL final. Potency, µM (doses to about 46.1 µM), for inactives: at the top dose activity, negative = inhibition, usual class: inhibitors. 410,000 tested, 1.2% active. AID 588855; further: on the % scale 0 is the no-effect control and ±100 the full control effect; nearly all actives have a fitted effect of over 65% in size
#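 Read-out: total well GFP (ex488/em500-530) summed from mean per-cell fluorescence. Cells: HEPG2 CAGA-GFP, 1% FBS DMEM, 18 h at 37 degrees C with 500 pg/mL final TGF-beta. Unstimulated wells served as the full-inhibition control; stimulated DMSO wells = 0%.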
# ATXN2 expr inh: inhibitors of ATXN2 expression; HEK-293 ATXN2-luciferase reporter, luminescence, 24 h; Potency, µM (doses to about 57 µM), inactives show at the highest dose activity change, negative = inhibition, actives largely listed as inhibitors; 360,000 tested, 0.72% active; further: on the % scale 0 is the no-effect control and ±100 the full control effect; nearly all actives have a fitted effect of over 55% in size
#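 ATXN2-luciferase reporter cells (luciferase flanked by upstream and downstream ATXN2 gene portions) were treated 24 h at 37 °C with compounds at up to 57 uM. SteadyGlo luminescence gave expression; GF-AFC fluorescence gave viability.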
# HepG2 viability: HepG2 cytotoxicity, counter-screen for TGF-b inhibitors; Potency, µM (titrated, usually from 46.1 µM), for inactives: top-dose activity change, negative = cytotoxicity, actives largely listed as cytotoxic; 410,000 tested, 0.76% active; HepG2 CAGA-GFP viability, ATP luminescence, 18 h; AID 588856
#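 HepG2 CAGA-GFP cells (1000/well, DMEM with 1% FBS) received compound, then TGF-beta at 500 pg/mL final, and were incubated 18 hours at 37 degrees C. Viability was read by CellTiter-Glo luminescence. Media-only wells were set as complete cell-killing and DMSO as no toxicity.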
# KB-V1 cytotox: kills drug-selected multidrug resistant KB-V1 cells. Potency, µM (doses to about 46.1 µM), usual class: cytotoxic. KB-V1 MDR cells viability, CellTiter-Glo, 72 h. 400,000 tested, 3.4% active. AID 1347076; further: on the % scale 0 is the no-effect control and ±100 the full control effect; nearly all actives have a fitted effect of over 60% in size
#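 Cells of the MDR subline KB-V1 are plated, dosed with compound at multiple concentrations, and incubated 72 h at 37 degrees C; CellTiter-Glo is then added and luminescence read after 10 min.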
# KB-3-1 tox: KB-3-1 parental cell cytotoxicity; KB-3-1 viability, CellTiter-Glo ATP luminescence, 72 h; Potency, µM (top dose mostly 46.1 µM), usual class: cytotoxic; 400,000 tested, 1.4% active; AID 1347075; further: on the % scale 0 is the no-effect control and ±100 the full control effect; nearly all actives have a fitted effect of over 60% in size
#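 Parental KB-3-1 adenocarcinoma cells in phenol-red-free DMEM with 10% FBS were pin-treated with compounds at several concentrations, incubated 72 h at 37 °C, and viability read by CellTiter-Glo luminescence; concentration-effect curves were fitted after normalization.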
# ATXN viability: viability counter-screen for ATXN expression inhibitors | 400,000 tested, 0.49% active | Potency, µM (doses to about 56.7 µM), usual class: cytotoxic | AID 651635 | S2 cells (HEK-293 line with an ATXN2-luciferase reporter) viability, CellTiter-Fluor protease fluorescence, 24 h; further: nearly all actives have a fitted effect of over 40% in size
# The depositor's hits bear a star; i = inactive; u = inconclusive; x = not tested or not shown; ! = a repeat was not active. Sampled rows, rich in hits. Any-hit rate of the full collection: about 5.9%. The call rests on the fitted dose curve; in most records, active means well fitted curve in the direction sought with a large enough effect; inconclusive means small, poorly fitted or top-dose-only effect, or another doubt; inactive means no such curve, though single readings can be large; an effect the other way counts as inactive or inconclusive. Potency means the concentration at half of the fitted maximal effect.
SMILES,TGFb inhibitor,ATXN2 expr inh,HepG2 viability,KB-V1 cytotox,KB-3-1 tox,ATXN viability
COc1ccc(NC2=C(Cl)C(=O)N(CCc3ccccc3)C2=O)cc1,2%,27%,-22%,i,i,i
CC1(C)C2CCC1(CS(=O)(=O)NCc1ccc(Cl)cc1Cl)C(=O)C2 (centres undefined),-1%,-12%,5%,10µM*,u,i
COc1ccc(C(CC(=O)c2ccc(C)cc2)C(C#N)C#N)cc1OC (centres undefined),u,u,-50%,u,u,30µM*
Cc1ccc(/C=N/Nc2ccc3ccccc3n2)o1,-31%,u,-52%,8.2µM*,i,x
Nc1nc(Cl)nc2c1ncn2[C@@H]1O[C@H](CO)[C@@H](O)[C@H]1F,x,0.0097µM*,x,x,x,x
Cn1c(SCc2cc(=O)n3cc(Br)ccc3n2)nnc1C1COc2ccccc2O1 (centres undefined),-12%,1%,15%,12µM*,i,i
CCOc1ccc(CC(=O)NCc2ccc3c(c2)CCN3C(=O)c2ccccc2)cc1OCC,19%,x,0%,i,i,x
CCN(CC)C(C)C(=O)Nc1c2c(cc3c1CCC3)CCC2 (centres undefined),-12%,-19%,-2%,9.2µM*,i,i
COc1cccc(OC)c1-c1nn2c(-c3ccccc3Cl)nnc2s1,0%,-9%,-19%,9.2µM*,i,i
COc1ccccc1-c1ncn(Cc2cccc(-c3ccccc3)c2)c1CC(C)C,x,11µM*,x,16µM*,u,11µM*
COCC(=O)NCc1nc2cccnc2n1Cc1ccc(F)cc1,-3%,x,1%,x,x,x
CCOC(=O)C1=C(c2cccc(Oc3ccccc3)c2)NC(=S)NC1C (centres undefined),u,-25%,-16%,16µM*,u,i
O=C(C[n+]1cccc(Br)c1)c1ccc2c(c1)CCCC2,-10%,x,-25%,i,u,x
O=C(CCCn1c(=O)c2sccc2n(Cc2ccc(F)cc2Cl)c1=O)NCc1ccc2c(c1)OCO2,5%,x,13%,x,x,x
Cc1cccc(C(=O)Nc2ccc(C(=O)OCc3cc(=O)n4c5c(sc4n3)CCCC5)cc2)c1,u,x,-56%,x,x,x
COCCn1c(=NC(=O)CSCC(=O)NC2CCCCC2)sc2cc(OC)ccc21,-9%,13%,-12%,2.9µM*,u,i
CCn1c(C)c2c(C)nnc(C)c2c1C,-6%,9%,2%,i,i,i
Cn1c(=O)c(/C=C/c2ccc(F)cc2)nc2ccccc21,u,27%,-35%,u,u,x
Cc1ccc2nc(SCC(=O)c3c(N)n(C4CC4)c(=O)[nH]c3=O)[nH]c2c1,8%,2%,-38%,i,i,i
COC(=O)c1ccc(COc2cccc3c2CCN(Cc2cccc(C)c2)C3=O)o1,u,-32%,-6%,16µM*,u,i
O=C(NCc1ccc(F)cc1)c1cc2cccc3c2n1CCS3,u,x,-56%,x,x,x
COc1cc(-c2nnc(SCCOc3ccc(Cl)cc3)o2)cc(OC)c1OC,1%,1%,8%,i,i,i
O=C(NCCN1CCOCC1)c1ccc(Cl)c(Cl)c1,0%,-13%,8%,i,i,i
CC(C)COc1ccc(CN=C(N)N=C(N)N)cc1Cl,-12%,-11%,-14%,i,13µM*,i
C/C(=N\NC(=O)c1ccc(O)cc1)c1ccc(N2CCOCC2)cc1,13%,-16%,8%,i,i,i
SMILES,TGFb inhibitor,ATXN2 expr inh,HepG2 viability,KB-V1 cytotox,KB-3-1 tox,ATXN viability
CCOc1ccc2nc(NC(=O)CS(=O)(=O)c3ccc(Cl)cc3)sc2c1,0%,x,-62%,i,u,x
Cc1cccc(NS(=O)(=O)c2ccc3c(c2)CC(C)N3C(=O)C2CCC2)c1C (centres undefined),u,-21%,-7%,u,23µM*,u
Clc1cccc(OCCN2CCN(CCOc3cccc(Cl)c3)CC2)c1,u,u,-88%,i,16µM*,u
COc1ccccc1N(C(C)=O)C1=C(Cl)C(=O)c2ccccc2C1=O,-18%,x,11µM*,i,i,x
NC(Cc1ccc(Cl)cc1)c1csc(NC(=O)Nc2ccccc2-c2ccccc2)n1 (centres undefined),u,u,-101%,u,u,i
Fc1cccc(NC(=S)N2CCn3cccc3C2c2cccnc2)c1 (centres undefined),-22%,x,10%,u,i,i
Cc1ccc(NCCCn2cnc(C(=O)Nc3ccc(C)c(C)c3)n2)cc1C,-8%,2%,2%,u,i,i
Nc1ccc(SC(F)(F)F)cc1C(=O)c1ccccc1,13µM*,-23%,-104%,i,i,i
N#Cc1ccccc1S(=O)(=O)N1CCN(C(=O)C2COc3ccccc3O2)CC1 (centres undefined),0%,1%,-13%,21µM*,i,i
CCOc1cc(CNc2ccc(N3CCCCC3)cc2)cc(Br)c1OCC(=O)NC(C)(C)C,u,-17%,-35%,15µM*,i,i
Cc1ccc(S(=O)(=O)NCCCNS(=O)(=O)c2ccc(C)cc2)cc1,u,-8%,2%,15µM*,i,u
CCc1nc2ccc(C(=O)N3CCN(c4ccc(Cl)cc4)CC3)cc2nc1CC,-13%,-18%,-16%,u,u,i
COCCn1c(-c2ccc(Br)cc2)csc1=Nc1cccnc1,u,-28%,-6%,u,15µM*,i
COc1cc(Cl)c(C)cc1NC(=O)CSc1nnc(-c2ccccn2)n1Cc1ccco1,2%,-20%,-17%,2.3µM*,i,i
CS(=O)(=O)N(Cc1ccccc1)c1ccc(C(=O)Nc2cccnc2)cc1,-3%,9%,-32%,i,i,i
Cc1cc(C)nc(N2CCCC(C(=O)NCCc3ccc(F)cc3)C2)n1 (centres undefined),13%,-9%,-7%,18µM*,i,i
CCOC(=O)c1c(C)[nH]c(C(=O)Cn2nnc(-c3ccccc3Cl)n2)c1C,-10%,-7%,-27%,i,i,u
Cn1nnnc1SCCCNCc1cc(Cl)ccc1OCc1ccc(F)cc1,u,x,-38%,x,x,x
Cc1cc(C(=O)N/N=C/c2ccc(-c3ccccc3Cl)o2)n[nH]1,u,3%,-52%,23µM*,u,i
O=C(Cc1ccccc1Cl)Nc1cc(S(=O)(=O)N2CCOCC2)ccc1N1CCOCC1,-26%,1%,-9%,16µM*,i,i
O=C(O)c1ccc(OCCN2CCCCC2)cc1,x,13%,x,x,x,i

# Screening results deposited in PubChem by National Center for Advancing Translational Sciences (NCATS).
